This passage reports growth results from PubChem BioAssay (NCI).

Compounds without any hit were thinned out: in the full panel of roughly 83,000, 20% have a hit.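 Growth was measured after 48 h exposure to one concentration of compound in 96-well plates. Values under 10 count as active.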 The source made the active and inactive calls.

This experiment deals with HL-60(TB) leukemia. The experiment is described as follows: NCI-60 one-dose screen, 48 h (100 = growth as untreated, 0 = no growth, -100 = all killed). Particulars: 10 µM unless noted.
Consider `O=C(/C=C\c1ccc(OCCCCCC[P+](c2ccccc2)(c2ccccc2)c2ccccc2)cc1)c1ccc2c(c1)OCCO2`, for which the growth was -13.2% (active).

Take `COc1ccc(C(=O)Nc2cccc(C3CCc4c(cc(OC)c(OC)c4OC)O3)c2)cc1` (stereo not given): the growth was 10.7% (inactive).

On to `CCOC(=O)c1c(NC(=S)Nc2ccc([N+](=O)[O-])cc2)sc2c1CCCCC2`, for which the growth was 70.5% (inactive).

With `COc1ccc(C(O)c2cc3c(N)c(C(=O)Nc4cccc(Cl)c4)sc3nc2C)cc1` (stereo not given), the growth was 0.332% (active).

Take `Cc1nc(S(=O)(=O)c2ccccc2)c(S(=O)(=O)Cc2ccc([N+](=O)[O-])cc2)o1`: the growth is 89.9% (inactive).

As to `C[C@H]1[C@H](C)CC[C@]2(COC(=O)CCC(=O)O)CC[C@]3(C)C(=CC[C@@H]4[C@@]5(C)CCCNC(C)(C)[C@@H]5CC[C@]43C)[C@H]12`, the growth was 49.3% [100 µM] (inactive).

In the case of `COc1ccc(-n2nc(C)c3c(Nc4ccc(NC(=O)Nc5cccc(C(F)(F)F)c5)cc4)ncnc32)cc1`, the growth is -1.99% (active).

As to `Cn1c(-c2ccccc2)cc(=O)n1-c1ccccc1`, the growth was 109% (inactive).

Take `O=C(/C=C/c1ccccc1)c1ccccc1O`: the growth was 24.1% (inactive).

For `COc1ccc(/C=C2\Oc3cc(OCCCN4CCCC4)ccc3C2=O)cc1`, the growth was 94.7% (inactive).

As to `CCCCN(CCCC)Cc1c(C)[nH]c2cc(OC)ccc2c1=O`, the growth was 94.1% (inactive).

Regarding `CC1=C(C/C=C(\C)CCC[C@H](C)CCC[C@H](C)CCCC(C)C)C(=O)c2ccccc2C1=O`, the growth is 105% (inactive).

Regarding `CCOC(=O)N1C2CCC(C2)N1C(=O)OCC`, the growth is 92.4% (inactive).

For `O=CN1N=C(c2cccc(Nc3ccncc3)c2)CC1c1ccc2c(c1)OCO2` (stereo not given), the growth was 85.5% (inactive).

For `CCCCCCC(CCCC)COC(=O)c1ccc(Cl)cc1` (stereo not given), the growth is 100% (inactive).

Regarding `CCN1C(=O)N(CC)C2C1NN=c1s/c(=C\c3ccccc3)c(=O)n12` (stereo not given), the growth was -45.3% (active).

Take `O=C(/C=C/c1ccc(F)cc1)N1CCN(C(=O)/C=C/c2ccc(C(F)(F)F)cc2)CC1`: the growth was 97% (inactive).

Regarding `COC(=O)/C(CCC=C(C)C)=C1\[C@@H](OC(C)=O)C[C@@]2(C)[C@H]1CC(=O)[C@H]1[C@@]3(C)CC[C@H](NCc4ccccc4)[C@@H](C)[C@@H]3CC[C@@]12C`, the growth is 84.7% (inactive).

In the case of `COc1cc2c(c(OC)c1OC)-c1ccc(NNC(N)=S)c(=O)cc1[C@@H](NC(C)=O)CC2`, the growth was -13.9% (active).

Take `O=C1C2C(C(=O)N1CC[Se][Se]CCN1C(=O)C3C(C1=O)[C@H]1C=C[C@@H]3C1)[C@H]1C=C[C@@H]2C1` (stereo not given in full): the growth was -54.7% (active).

For `COc1ccncc1C#Cc1cncc(C(=O)Nc2ccc(CN3CCN(C)CC3)c(C(F)(F)F)c2)c1`, the growth is 8.01% (active).

Take `COc1ccc(-c2nnc(COc3ccc(NS(=O)(=O)c4ccc(OC)cc4)cc3F)o2)cc1`: the growth was 76.6% (inactive).

As to `Cc1cc2c(cc1[N+](=O)[O-])NC(CNC(C)C)CC2` (stereo not given), the growth is 90.9% (inactive).

`BrC1CC(Br)c2c1c1c(c3c2C(Br)CC3Br)C(Br)CC1Br` (stereo not given): the growth was 55.7% (inactive).

`O=S(=O)(Nc1ccccn1)c1ccc(N=Nc2ccc(O)c3ncccc23)cc1`: the growth is -30.6% (active).

Turning to `CCOc1nc(-c2ccccc2)cc2c(O)c(C(=O)NN)[nH]c(=O)c12`, the growth is 151% (inactive).

`COc1ccc2c(c1OC)C(=O)O[C@@H]2[C@H]1c2c(c(C#CC#Cc3ccc(F)c(F)c3)c3c(c2OC)OCO3)CCN1C`: the growth is 76.9% (inactive).

For `COc1cc2nc(Cl)nc(Nc3cccc(C(=O)/C=C/c4ccc(F)cc4)c3)c2cc1OC`, the growth was 62.1% (inactive).

Turning to `CC(C)n1cc(C2=C(c3cccc4ccccc34)C(=O)NC2=O)c2cc(Br)ccc21`, the growth was 54.1% (inactive).

Consider `CN1CCN(CCCCCN=c2cc3c(=O)n(CCCCCN4CCN(C)CC4)c(=O)c4c(NCCCCCN5CCN(C)CC5)cc5c(O)n(CCCCCN6CCN(C)CC6)c(=O)c2c5c4-3)CC1`, for which the growth was 51.5% (inactive).

On to `O=C(NCc1ccccc1O)c1cccc2ccccc12`, for which the growth was 66.7% (inactive).

As for `Cc1ccc2c(c1)C(C)Cc1c(ncnc1-n1cnc3cc(C)ccc31)N2C` (stereo not given), the growth is -22% (active).

As to `N#Cc1c(-c2ccc(Cl)cc2)nc(NCCO)[nH]c1=O`, the growth was 102% (inactive).

Take `Cc1[nH]nc(C(N)=O)c1[N+](=O)[O-]`: the growth was 129% (inactive).

On to `Cc1nc2c(c(-c3ccccc3)n1)Cc1c(ccc3ccccc13)O2`, for which the growth was 103% (inactive).

`Cc1cc(Nc2ccc(C(=O)N3CCCC3)cc2)nc(NCCCNc2ccnc3cc(Cl)ccc23)n1`: the growth is 84.4% (inactive).

In the case of `COc1ccc(-c2nn(-c3cccc(Cl)c3)cc2-c2cc(-c3ccc(Br)cc3)nc(N)n2)cc1`, the growth is 88.4% (inactive).

Turning to `Cc1ccc(C(=O)O)c(N)c1C`, the growth was 95.1% (inactive).

Regarding `OCc1ccc(-c2ccc(-c3ccc(CO)s3)o2)s1`, the growth was 21.7% (inactive).

Regarding `O=C(COC(=O)[C@H](C[Se][Se]C[C@H](NC(=O)c1ccc(Br)cc1F)C(=O)OCC(=O)c1ccc(F)cc1)NC(=O)c1ccc(Br)cc1F)c1ccc(F)cc1`, the growth was -45.3% (active).
